Ten molecules from PubChem BioAssay can be followed below.

“And” between values parts separate entries of the source, which are not always exact repeats. Equal values may be shown once. Records with an inconclusive call do not appear. The source made the active and inactive calls. Unless noted, no rule for the calls is given here.

Test [1] can be described thus: compounds altering circadian rhythm period length – cell-based, LOPAC library, luminescence reporter (AID 2774).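 Also: values are relative to mean of DMSO wells on each plate.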 The note with it: circadian reporter cells, at 7 µM, actives lie on both sides.
In test [2] the test system is Hepatitis C virus NS3 helicase. Nature of the test: blockers of NS3h binding to ssDNA – biochemical, fluorescence polarization, LOPAC1280 library, primary screen (AID 687035; in the data active = inhibition above about 37%). Particulars: Purified HCV NS3 helicase, Cy5-dT15 ssDNA binding fluorescence polarization; stronger effect = higher value; concentration not given here.
The nature of test [3]: compounds altering Cy5-DNA-NS3h complex signal – biochemical, LOPAC1280, artefact control for HCV NS3 helicase inhibitor project (AID 687037). Particulars: Cy5-DNA-NS3h complex fluorescence interference counterscreen.
In test [4] the test system is Aerobactin synthetase IucA (Klebsiella pneumoniae, hypervirulent). Nature of the test: biochemical IucA inhibition screen of LOPAC library by absorbance (AID 1346212).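 Also: 100% = no compound wells and 0% = no enzyme wells.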 Particulars: IucA enzyme assay, absorbance (OD) readout; stronger effect = lower value;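 tested at 8 µM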.
Test [5] is described as follows: viability loss in pontine glioma line – cell-based, SU-DIPG-XVII, MIPE5.0, CellTiter-Glo, qHTS, dose response (AID 1347060; cut-off not given, nearly all actives have AC50 up to about 26 µM;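 also: cells exposed to compound for 48 hours before viability readout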). Particulars: CellTiter-Glo ATP luminescence. A general note: Cellular ATP, detected with luciferase, serves as a proxy for viable cell number.
The nature of test [6]: viability loss in pontine glioma line – cell-based, SU-DIPG-XIII, MIPE4.0, CellTiter-Glo, qHTS, dose response (AID 1347061; cut-off not given, nearly all actives have AC50 up to about 37 µM;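 also: cells exposed to compound for 48 hours before readout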). The note with it: CellTiter-Glo ATP luminescence.
A short description of test [7]: viability loss in pontine glioma line – cell-based, JHH-DIPG-1, MIPE4.0, CellTiter-Glo, qHTS, dose response (AID 1347062; cut-off not given, nearly all actives have AC50 up to about 27 µM;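 also: cells exposed to compound for two days before readout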). Particulars: JHH-DIPG-1 viability, CellTiter-Glo ATP luminescence.
A short description of test [8]: viability loss in pontine glioma line – cell-based, SU-DIPG-IV, MIPE4.0, CellTiter-Glo, qHTS, dose response (AID 1347063; cut-off not given, nearly all actives have AC50 up to about 30 µM;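 also: compound exposure lasted 48 hours before the viability readout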). The note with it: CellTiter-Glo ATP luminescence.
The nature of test [9]: viability loss in pontine glioma line – cell-based, SU-DIPG-XIII, MIPE5.0, CellTiter-Glo, qHTS, dose response (AID 1347064; cut-off not given, nearly all actives have AC50 up to about 23 µM;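 also: cells exposed to compound for 48 hours before the viability read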). Particulars: CellTiter-Glo ATP luminescence.
Test [10] is described as follows: viability loss in pontine glioma line – cell-based, SU-DIPG-XXV, MIPE5.0, CellTiter-Glo, qHTS, dose response (AID 1347065; cut-off not given, nearly all actives have AC50 up to about 26 µM;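 also: cells exposed to compound for 48 hours before ATP readout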). The note with it: CellTiter-Glo ATP luminescence.
The nature of test [11]: growth inhibition of DIPG cells – cell-based, MIPE4.0 library, CellTiter-Glo luminescence, qHTS (AID 1347066; cut-off not given, nearly all actives have AC50 up to about 30 µM;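 also: cells exposed to compound for 48 hours before readout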). Particulars: SU-DIPG-VI viability, CellTiter-Glo ATP luminescence.
A short description of test [12]: growth inhibition of DIPG cells – cell-based, MIPE5.0 library, qHTS (AID 1347068; cut-off not given, nearly all actives have IC50 up to about 30 µM;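 as to IC50: cells exposed to compound for 48 hours before viability readout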). Particulars: SU-DIPG-XXV viability. A general note: In qHTS, concentration-response curves come from the screen itself.
Test [13] in a line: viability loss with induced miR-34 in A549 – imaging, A549 dox-inducible miR-34, nuclei and caspase counts, primary screen (AID 1347080;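 active = compounds whose cell count with miR-34 switched on is under 0.7 times the count with it off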). Particulars: A549 miR-34 inducible, Hoechst nuclei count, 48 h.
The nature of test [14]: chitosan synthesis blockers in C. neoformans – flow cytometry, Cibacron Brilliant Red staining (AID 1347148).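 Also: compound exposure lasted three days at 37 degrees C.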 Particulars: Cryptococcus neoformans chitosan, stronger effect = lower value; at 10 µM unless noted. On the technique in general: A flow cytometer gives signals particle by particle.
The nature of test [15]: blockers of cellular phospholipid synthesis – cell-based, LOPAC library, screen 4, primary screen (AID 1347384). The note with it: animal cells, phospholipid biosynthesis inhibition screen; at 10 µM.
Test [16] in a line: galactose survival enhancers in mitochondrial complex I cybrids – cell-based, galactose medium, ATP luminescence, primary screen (AID 1645843;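 active = z-score of at least 1.8 in each of two replicates, scored against plate mean and spread of sample wells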;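 also: positive z means more ATP and so rescue of galactose-driven cybrid death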). Particulars: complex I mutant cybrid cells, 72 h, stronger effect = higher value.
Test [17] in a line: MELAS cybrid and Rieske KO viability enhancers – cell-based, MELAS cybrids, Rieske KO mouse fibroblasts, CellTiter-Glo, primary screen (AID 1508586;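 active = mean z-score across replicates of 1.96 or higher in either the MELAS or the Rieske mutant cell line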;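 also: z relative to plate mean and SD of compound and empty wells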). The note with it: low glucose.
Test [18] can be described thus: compounds altering viability of human ES cells (AID 493140).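 Also: cells exposed to compounds for four days before counting.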 Particulars: human embryonic stem cell survival screen; stronger effect = higher value.
Test [19] is described as follows: JHH-DIPG-1 glioma cell viability, MIPE5.0 library, CellTiter-Glo luminescence, qHTS (AID 1347067; cut-off not given, nearly all actives have AC50 up to about 26 µM;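 also: cells exposed to compound for 48 hours before readout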). Particulars: JHH-DIPG-1 glioma viability, CellTiter-Glo ATP luminescence.
Where [20] appears, read: measured here: relative caspase fold change +Dox/-Dox.
The mark [21] stands for this setting: measured here: total cells with miR-34 induction, stronger effect = lower value.
Where [22] appears, read: measured here: total cells without miR-34 induction.

Consider `C/C=C(/C)C(=O)O[C@H]1C(C)=C2[C@H]([C@@H]1OC(=O)CCCCCCC)[C@@](C)(OC(C)=O)C[C@H](OC(=O)CCC)[C@@]1(O)[C@H]2OC(=O)[C@@]1(C)O`, for which the period change in test [1] was 9.62 h (inactive). In addition, the inhibition (in general, the relative decrease from the control value, in per cent) in test [2] is -3% (inactive). Moreover, the fluorescence ratio (interference) in test [3] is 1 (inactive). Also, in [4], the remaining activity (usually the signal under treatment as a percentage of the control signal) is 86.6% (inactive). Also, the AC50 (commonly the midpoint of the concentration-response curve, whichever way the signal moves) in test [5] was 52.5 nM (active); in test [6], 590 nM (active); in test [7], 46.9 nM (active); in [8], 7.43 nM (active); in test [9], 295 nM (active); in test [10], 23.5 nM (active). Further, the AC50 in test [11] is 105 nM (active). Moreover, the IC50 (in general, the concentration at which inhibition is half-maximal) in [12] is 1320 nM (active). The fold change is 1.93 (inactive) and 1.56 (inactive) in test [13] (stronger effect = lower value); 0.132 and 0.916 in test [13] (setting [20]). The cell count in [13] (setting [21]) is 662 and 522; in [13] (setting [22]), 343 and 336. Further, in test [14], the fold fluorescence is 5.31 [at 76.8 µM] (inactive). In addition, the call in [15] was inactive. Further, in test [16], the z-score was -1.38 (inactive).
On to `NC(=O)CN1CC(O)CC1=O` (stereo unspecified), for which, in [1], the period change is 0.03 h (inactive). The inhibition in [2] is -2% (inactive). The fluorescence ratio (interference) in [3] is 1 (inactive). Moreover, the remaining activity in [4] is 115% (inactive). Besides, the fold change was 1.04 (inactive) and 0.877 (inactive) in test [13] (stronger effect = lower value); 1.56 and 1.01 in test [13] (setting [20]). The cell count in test [13] (setting [21]) is 10800 and 8840; in test [13] (setting [22]) it was 10500 and 10100. For the same molecule, the result in test [15] was inactive. The z-score in [17] (MELAS cybrid survival, CellTiter-Glo 48 h, stronger effect = higher value) is -0.221 (inactive); in [17] (Rieske KO mouse fibroblast survival, CellTiter-Glo 72 h) it was -0.154; in test [16], 0.605 (inactive).
For `CP(=O)(O)C1=CCNCC1`, in test [1], the period change is 0.005 h (inactive). Moreover, the inhibition in test [2] is -5% (inactive). In [3], the fluorescence ratio (interference) was 1 (inactive). The remaining activity in [4] is 95.4% (inactive). The figures for the fold change in test [13] (stronger effect = lower value) and in test [13] (setting [20]) were 0.981 (inactive) and 1.49, respectively. Moreover, the cell count in test [13] (setting [21]) turned out to be 9760; in test [13] (setting [22]) it was 9940. Further, the call in [15] was inactive. Also, in test [16], the z-score was 0.2 (inactive).
Consider `N=C(N)c1ccccc1`, for which the remaining activity in test [4] was 121% (inactive).
In the case of `N#C/C(=C\c1ccc(O)c(O)c1)C(N)=S`, in test [18], the survival is 132 (inactive). Also, in test [4], the remaining activity was 89.1% (inactive). The fold change in [13] (stronger effect = lower value) was 0.909 (inactive); in test [13] (setting [20]), 1.22. The cell count in [13] (setting [21]) is 4790; in [13] (setting [22]), 5270. Besides, the fold fluorescence in test [14] was 5.68 [at 227 µM] (inactive).
`CCCN(CCC)[C@@H]1CCc2cccc(O)c2C1`: the period change in [1] was -0.075 h (inactive). The inhibition in [2] is -5% (inactive). Besides, in [3], the fluorescence ratio (interference) was 1 (inactive). Further, in test [4], the remaining activity was 102% (inactive). The results for the fold change in test [13] (stronger effect = lower value) and in test [13] (setting [20]) were 1.11 (inactive) and 1.06, respectively. The values for the cell count in test [13] (setting [21]) and in test [13] (setting [22]) were 10200 and 9240, respectively. Further, the call in [15] was inactive. In addition, the z-score in [16] is -0.38 (inactive).
Take `NCCCP(=O)(O)O`: in [1], the period change is 0.005 h (inactive). Besides, in test [2], the inhibition is -1% (inactive). Further, in test [3], the fluorescence ratio (interference) is 1 (inactive). Further, the remaining activity in [4] is 111% (inactive). For the same molecule, the fold change was 0.943 (inactive) in [13] (stronger effect = lower value) and 2.14 in test [13] (setting [20]). The cell count in test [13] (setting [21]) stood at 9360; in test [13] (setting [22]), 9930. In test [15], the outcome was inactive. Moreover, in test [16], the z-score was 0.285 (inactive).
For `COC[C@H]1OC(=O)c2coc3c2[C@@]1(C)C1=C(C3=O)C2CCC(=O)[C@@]2(C)C[C@H]1OC(C)=O` (stereo partly specified), the period change in [1] was -0.52 h (inactive). Moreover, in test [18], the survival is 37.8 (inactive). The inhibition in [2] is -1% (inactive). In addition, in test [3], the fluorescence ratio (interference) was 1 (inactive). In addition, in test [4], the remaining activity was 109% (inactive). The AC50 is 5250 nM (active) in test [5]; 23500 nM (active) in [6]; 3720 nM (active) in [8]; 2630 nM (active) in test [10]; 18700 nM (active) in [11]; 4170 nM (active) in [19]. For the same molecule, the fold change was 1.01 (inactive) in [13] (stronger effect = lower value) and 1.88 in [13] (setting [20]). Also, the cell count in [13] (setting [21]) amounted to 3350; in test [13] (setting [22]) it was 3320. For the same molecule, the molecule was classed as inactive in test [15]. For the same molecule, in test [16], the z-score was 0.165 (inactive).
`CC(=O)c1c(O)c(C)c(O)c(Cc2c(O)c3c(c(C(=O)/C=C/c4ccccc4)c2O)OC(C)(C)C=C3)c1O`: the period change in test [1] is 0.065 h (inactive). The survival in test [18] is 142 (inactive). Moreover, in test [2], the inhibition was -3% (inactive). In addition, the fluorescence ratio (interference) in test [3] was 0.9 (inactive). Also, the remaining activity in test [4] is 100% (inactive). In addition, the AC50 is 20900 nM (active) in [10] and 23500 nM (active) in test [19]. Besides, the molecule was called inactive in test [12]. Also, the fold change is 0.991 (inactive) and 1.02 (inactive) in test [13] (stronger effect = lower value); 1.01 and 0.826 in test [13] (setting [20]). Moreover, the cell count was 1480 and 1570 in test [13] (setting [21]); 1490 and 1540 in [13] (setting [22]). Also, the fold fluorescence in [14] was 4.65 [at 96.8 µM] (inactive). In test [15], the outcome was active. Besides, in test [16], the z-score is -1.27 (inactive).
`CCCn1c(C)c(C(=O)c2cccc3ccccc23)c2ccccc21`: in test [4], the remaining activity is 107% (inactive). The fold change in test [13] (stronger effect = lower value) is 0.889 (inactive); in [13] (setting [20]), 1.38. Further, the cell count in test [13] (setting [21]) came out at 5580; in [13] (setting [22]), 6280.
